{"source": "the supplement of paper PMC7556523", "note": "Unmarked numbers belong to inactive results.", "data": [{"tested_on": "Sporothrix brasiliensis CBS 133006", "test": "growth inhibition relative to untreated control; higher = more growth inhibition (more antifungal activity), active = 80 or more; extreme values may be limits of the assay", "conditions": "1 µM; 48 h", "outline": "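Yeast-form cells of the reference isolates (grown 7 days in brain heart infusion broth with 2% glucose at 36°C) were exposed at 1 x 10^5 CFU/ml to library compounds at a final 1 μM for 48 h at 35°C in 5% CO2. Growth was checked by visual inspection under an inverted light microscope and quantified by spectrophotometric readings. The value is percent growth inhibition relative to untreated control. Runs were in quadruplicate.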", "values": [{"smiles": "CCN(CC)S(=O)(=O)c1ccc(Cl)c(C(=O)Nc2ccc3nc(C)sc3c2)c1", "growth inhibition": "0.5%"}, {"smiles": "Cc1nn2c(=O)c3c([nH]c2c1-c1ccc(Cl)cc1)CCCC3", "growth inhibition": "12.8%"}, {"smiles": "COc1ccc(CCN2CCC(NCc3cccc(N(C)C)c3)CC2)cc1", "growth inhibition": "29%"}, {"smiles": "FC(F)(F)c1cc(NCCc2ccccc2)nc(-c2ccccn2)n1", "growth inhibition": "10%"}, {"smiles": "O=C(Nc1nc(-c2ccccn2)cs1)C1CC1c1ccccc1F", "note": "(stereo unspecified)", "growth inhibition": "9.5%"}, {"smiles": "CC(C)(C)CN1C(=O)C(c2ccccc2)(c2ccccc2)N=C1N", "growth inhibition": "17.8%"}, {"smiles": "Cc1nc(-c2ccccn2)nc(N(C)CCc2ccccc2)c1Cl", "growth inhibition": "80.8% (active)"}, {"smiles": "Nc1nccc2ccc(Oc3ccncc3)cc12", "growth inhibition": "9.25%"}, {"smiles": "CC(C)(C)n1nc(Cc2ccc(F)c(Cl)c2)c2c(N)ncnc21", "growth inhibition": "14.2%"}, {"smiles": "COc1cccc(-c2cc3c(Nc4cccnc4)nccc3[nH]2)c1", "growth inhibition": "4%"}, {"smiles": "CS(=O)(=O)c1cccc(-c2cnc3[nH]cc(-c4ccc(CCC(=O)O)cc4)c3c2)c1", "growth inhibition": "4.25%"}, {"smiles": "Nc1ncnc2c1ncn2[C@@H]1O[C@H](COS(=O)(=O)NC(=O)c2ccccc2O)[C@@H](O)[C@H]1O", "growth inhibition": "5.25%"}, {"smiles": "c1ccc(Oc2ccc(-c3cc(N4CCOCC4)[nH]n3)cc2)cc1", "growth inhibition": "4.25%"}, {"smiles": "COc1ccc(-c2cnc3ccc(N4CCCC4)nn23)cc1OC", "growth inhibition": "21%"}, {"smiles": "Cc1cc(Cl)c(S(=O)(=O)N2CCCC2)cc1OCC(=O)NC1CCCCC1", "growth inhibition": "8%"}, {"smiles": "c1ccc(Oc2ccc(-c3cc(N4CCNCC4)[nH]n3)cc2)cc1", "growth inhibition": "0%"}]}]}
